The list is not random: actives were taken first. Their share in the collection is about 15%.
Pf growth 48h: inhibits P. falciparum growth in the first generation, 48 h; P. falciparum luciferase growth in erythrocytes, 48 h; Potency, µM (highest dose often 28.7 µM), actives largely listed as inhibitors; hit rate 5.9% among 310,000
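In quantitative HTS format, infected erythrocytes bearing luciferase-reporter parasites were treated for a single generation at 37 C. Luminescence after adding detection reagent served as the growth measure.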
SARS PLP yeast: blocks SARS-CoV papain-like protease in a yeast assay; S. cerevisiae expressing SARS-CoV PLpro, growth rescue; Potency, µM (highest dose often 32.9 µM), most hits filed as activators; hit rate 0.19% among 330,000; calls by dose curve; also: nearly all actives have a fitted effect of over 55% in size
Sm TGR block: inhibitors of Schistosoma mansoni thioredoxin glutathione reductase | Q962Y6 | purified TGR, DTNB reduction, TNB absorbance 405 nm | Potency, µM (doses to about 114 µM), most hits filed as inhibitors | hit rate 3% among 360,000 | AID 485364; also: nearly all actives have a fitted effect of over 60% in size
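First, TGR (20 nM dispensed) and NADPH were mixed with compound. Second, a 15 min room-temperature incubation followed. Third, further NADPH and then DTNB were added to start the reaction. Finally, TNB absorbance was monitored kinetically.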
HCMV antiviral: human cytomegalovirus inhibition | HFF cells, HCMV-luciferase reporter, 72 h; stronger effect = lower value | activity change, negative = inhibition, % at 57.5 µM | hit rate 4.5% among 410,000; in the data active = activity change below about -60%; inconclusive = no clear call, values can overlap the other calls; inactive = above about -39%
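Cell-based, HFFs, 1000 cells/well, 16 h 37C; cpds in DMSO + HCMV-luc, MOI 1 PFU/cell; 72 h 37C; OneGlo luminescence after 5 min RT; norm. to buffer vs Salinomycin 10uM.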
Pf growth 96h: inhibits malaria parasite growth, 96 h; P. falciparum luciferase reporter growth, 96 h; Potency, µM (doses to about 28.7 µM), most hits filed as inhibitors; hit rate 6.9% among 320,000
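P. falciparum expressing integrated firefly luciferase, in erythrocytes at 2% hematocrit, 0.05% parasitemia, incubated with compounds 96 h at 37 C, 5% CO2. Growth inhibition read as loss of luminescence; two-generation exposure targets delayed-death apicoplast inhibitors.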
HCV inh: HCV inhibition | Huh7.5.1 HCVcc-Cre infection, luciferase reporter, 44 h | Potency, µM (top dose mostly 41.8 µM), usual class: inhibitors | hit rate 3.4% among 340,000 | AID 651820
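Infectious HCV cell culture screen: compound-treated cells (1,000/well, pre-plated 4 h) are infected with HCVcc-Cre at roughly 0.5 moi and grown 44 h. Infection is quantified by luciferase signal after 15 min substrate incubation at room temperature.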
Large screens that a line does not name were inactive. Unless noted, calls follow the shape of the dose curve; as a rule, active = well fitted curve in the direction sought with a large enough effect; inconclusive = small, poorly fitted or top-dose-only effect, or another doubt; inactive = no such curve, though single readings can be large; an effect the other way counts as inactive or inconclusive.

C[C@H](CO)N1C[C@H](C)[C@@H](CN(C)S(=O)(=O)c2cccs2)Oc2ccc(NC(=O)Nc3ccccc3)cc2C1=O	HCMV antiviral -65 (no result: Pf growth 48h, Sm TGR block, Pf growth 96h)
COc1ccccc1NC(=O)CSc1nncn2c1cc1sccc12	HCMV antiviral inconclusive (no result: Pf growth 48h, SARS PLP yeast, Pf growth 96h, HCV inh)
O=C(NCc1ccccc1)c1cnc(N2CCCCC2)c2ccccc12	none (no result: Pf growth 48h, SARS PLP yeast, Pf growth 96h, HCV inh)
Cn1cc(C=O)c2cc(F)ccc21	none
Cc1ccc(NC(=O)Cc2nnc(SCC(=O)NC3CCCC3)n2C)cc1C	HCMV antiviral inconclusive
Cc1nc2ccc(NC(=O)c3cc(S(=O)(=O)N(C)c4ccccc4)ccc3Cl)cc2s1	Pf growth 48h 1.3µM, HCMV antiviral inconclusive, Pf growth 96h 0.37µM, HCV inh inconclusive
COc1ccc(N2CCN(C(=O)c3cccc(N4C(=O)C5C6C=CC(C6)C5C4=O)c3)CC2)cc1 (centres undefined)	Pf growth 48h 10µM
CCN(CC)CCOC(=O)c1ccc(NC(=O)Cn2ncc3c2-c2cc(C)ccc2OC3)cc1	none (no result: Pf growth 48h, SARS PLP yeast, Pf growth 96h, HCV inh)
CCc1nnc2c3ccccc3nc(N3CCN(c4cc(Cl)ccc4C)CC3)n12	none (no result: Pf growth 48h, SARS PLP yeast, Pf growth 96h, HCV inh)
COc1ccc(NC(=O)c2oc3ccc(S(=O)(=O)N4CCC5(CC4)OCCO5)cc3c2C)cc1	Pf growth 48h 3.7µM, HCV inh 12.6µM
CCN(C[C@H]1N[C@@](Cc2ccccc2)(C(=O)OC)[C@H]2C(=O)N(Cc3ccccc3)C(=O)[C@@H]12)C(=O)Nc1ccc(C)cc1	HCV inh inconclusive (no result: Pf growth 48h, Sm TGR block, Pf growth 96h)
Nc1ccc2c(c1)N1CCN=C1S2	none
CN(C)C(=O)c1ccc(NC(=O)COC(=O)C2CCN(S(=O)(=O)c3ccc4c(c3)OCCO4)CC2)cc1	none
O=C(COc1ccc(Cl)cc1)NCc1nnc(SCC(=O)NC2CCCC2)o1	Pf growth 48h inconclusive, Pf growth 96h 4.15µM (no result: SARS PLP yeast)
CC(=O)N1CCc2cc(C(=O)CN3CCN(c4cccc(Cl)c4)CC3)ccc21	Sm TGR block 25µM (no result: Pf growth 48h)
CCOc1ccc(S(=O)(=O)NC2CCCCC2C)cc1 (centres undefined)	none (no result: Pf growth 48h, SARS PLP yeast, Sm TGR block, Pf growth 96h)
CCOC(=O)CC(=O)CSc1nc2ccc(OC)cc2cc1C	Pf growth 48h inconclusive, HCV inh inconclusive (no result: Sm TGR block)
CCn1c(SCc2ccc(C(=O)Nc3nccs3)cc2)nnc1-c1ccc(NC(C)=O)cc1	Pf growth 48h inconclusive, Pf growth 96h 13µM
COc1ccc(N/C=C/C(=O)c2cc(OC)c(OC)c(OC)c2)cc1	HCMV antiviral -80
Cc1ccc(C(=O)CCNc2cccc(Br)c2)o1	Sm TGR block 56µM
O=C1CC(C(=O)O)S/C(=N\NC(=O)c2ccccc2)N1 (centres undefined)	HCMV antiviral -82
O=C(O)CCCCCn1c(O)c(C=C2N=c3ccccc3=N2)sc1=S	HCMV antiviral -80, Pf growth 96h inconclusive
C#CCOCCOCCOCCNc1nc(N2CCN(C(=O)CCCCCCCCCCNC(=O)[C@H](CCCCN)n3cc(CCCC(=O)O)nn3)CC2)nc(N2CCN(C(=O)CCCCCCCCCCNC(=O)[C@H](CCCCN)n3cc(CCCC(=O)O)nn3)CC2)n1	Pf growth 48h inconclusive, Sm TGR block inconclusive, Pf growth 96h inconclusive, HCV inh inconclusive (no result: HCMV antiviral)
O=C(Cc1ccc(F)cc1)NCCS(=O)(=O)N1CCN(c2cccc(Cl)c2)CC1	none
COc1ccccc1C(=O)Nc1cccc2cccnc12	Sm TGR block inconclusive, HCV inh inconclusive
Cc1nn(-c2ccccc2)c2sc(C(=O)N3CCc4ccccc4C3)cc12	Pf growth 96h inconclusive, HCV inh inconclusive
Cc1ccsc1/C=N/NC(=O)C(O)c1ccccc1 (centres undefined)	none (no result: SARS PLP yeast)
COC(=O)Cn1c(C(=O)N2CCCC2)cc2c1C[C@H]1CN(C(=O)c3ccccc3)[C@@](Cc3ccc(OC)cc3)(C(=O)OC)[C@@H]21	none (no result: Pf growth 48h, SARS PLP yeast, Sm TGR block, Pf growth 96h, HCV inh)
CCOC(=O)c1ccc(/[N+]([O-])=C/c2ccccc2)cc1	none
Cn1c(=O)oc2cc(S(=O)(=O)N3CCCC(C(=O)NC4CCCc5ccccc54)C3)ccc21 (centres undefined)	HCMV antiviral -90.4, Pf growth 96h inconclusive (no result: Pf growth 48h)
CCCCCn1c(=O)[nH]c2cc(C(=O)N3CCN(Cc4ccc5c(c4)OCO5)CC3)ccc2c1=O	HCMV antiviral -76, HCV inh 2.8µM
CC1CN(C(=O)CSc2nc(N)c(NC(=O)c3ccc(C(F)(F)F)cc3)c(=O)[nH]2)CC(C)O1 (centres undefined)	none (no result: Pf growth 48h, SARS PLP yeast, Sm TGR block, Pf growth 96h, HCV inh)
CCOC(=O)c1ccc2ncc(C(=O)OCC)c(NCc3ccco3)c2c1	Pf growth 96h 1.65µM (no result: Pf growth 48h)
Cc1noc(C)c1NC(=O)N(C)C[C@H]1Oc2ccc(NC(=O)Nc3ccc4c(c3)OCO4)cc2C(=O)N([C@H](C)CO)C[C@@H]1C	none (no result: Pf growth 48h, Sm TGR block, Pf growth 96h)
CCN(c1ccccc1)S(=O)(=O)c1ccc(C(=O)NCc2ccco2)cc1	HCV inh inconclusive (no result: Pf growth 48h, Sm TGR block, Pf growth 96h)
Cc1cc(C)c2c(C)c(C(=O)NCc3ccncc3)oc2c1	Pf growth 48h inconclusive, HCV inh 2µM
Cc1ccc(NC2CCCN(C(=O)c3cc4ncccn4n3)C2)cc1C (centres undefined)	Pf growth 96h inconclusive
Cc1ccc(NS(=O)(=O)c2ccc3c(c2)NC(=O)CO3)cc1C	Pf growth 96h 9.3µM
O=C(N/N=C/c1ccccc1)C(=O)N/N=C/c1ccccc1	none
COCCCNC(=O)c1ccc(-n2c(-c3ccccc3)cc3c2CCCC3)cc1	none (no result: Pf growth 48h, SARS PLP yeast, Pf growth 96h, HCV inh)
CC(=O)NC(c1ccc2ccccc2c1)c1ccc2cccnc2c1O (centres undefined)	Pf growth 48h inconclusive, HCMV antiviral -98, HCV inh 2.5µM
Clc1ccc(OCCCc2nc(-c3cccnc3)no2)c(Cl)c1	Pf growth 96h 9.3µM
O=C(CSc1nnc(-c2cccnc2)n1-c1ccc(SC(F)F)cc1)N1CCCc2ccccc21	Pf growth 48h inconclusive, Pf growth 96h 10.4µM
COc1cc(NC(=O)c2ccco2)c(OC)cc1NC(=O)c1cc(OC)c(OC)c(OC)c1	Pf growth 48h inconclusive, Pf growth 96h 2.94µM, HCV inh inconclusive
Cn1cc(CN2CCCC(C(=O)Nc3cccc(-c4cc5ccccc5[nH]4)c3)C2)cn1 (centres undefined)	Pf growth 48h inconclusive, HCV inh 7.08µM
Cc1ccc(NC(=O)C(C)[n+]2ccccc2)cc1[N+](=O)[O-] (centres undefined)	none
COc1ccc2nc(Nc3nc(CSc4ccc(C)cc4)cc(=O)[nH]3)nc(C)c2c1	Pf growth 48h inconclusive, HCMV antiviral -67
CC(=NNC(=S)N1CCN(c2ccccn2)CC1)c1ccccn1	HCV inh inconclusive (no result: Pf growth 48h, SARS PLP yeast, Sm TGR block, Pf growth 96h)
CC(C)CC(=O)NCC(C)NC(=O)CC(C)C (centres undefined)	Pf growth 96h 15µM
CCCCN(CC)CCNC(=O)C1c2cc(OC)c(OC)cc2C(=O)N2CCc3ccccc3C12 (centres undefined)	Pf growth 48h inconclusive, Pf growth 96h 10µM
COc1cccc(-n2cnc3scc(-c4cccs4)c3c2=O)c1	HCV inh 11µM (no result: Pf growth 96h)
CC(C)N(Cc1ccccc1)C(=O)CN1C(=O)COc2ccc(S(=O)(=O)NC3CCCC3)cc21	Pf growth 48h 5.22µM, Pf growth 96h inconclusive
COc1ccc(N(CC(=O)NCc2ccccc2Cl)S(=O)(=O)c2c(C)[nH]c(=O)[nH]c2=O)cc1	none (no result: Pf growth 48h, SARS PLP yeast, Pf growth 96h, HCV inh)
COc1ccc(C2=Nc3ccccc3N(C(=O)c3ccc4ncccc4c3)C2C(=O)NC2CCCC2)cc1 (centres undefined)	HCMV antiviral -78 (no result: Pf growth 48h, SARS PLP yeast, Sm TGR block, Pf growth 96h, HCV inh)
Cc1cc(C)cc(-n2ccn(Cc3ccccc3C)c(=O)c2=O)c1	HCMV antiviral inconclusive (no result: Pf growth 48h, SARS PLP yeast, Pf growth 96h, HCV inh)
Cc1cc(OCC(=O)NCCCN2CCOCC2)c2c(C)c(C)c(=O)oc2c1	Pf growth 96h inconclusive
